# Rows were chosen to be rich in hits. Some 3.2% of all compounds tested hit in one or more screens of this group.
# Tau fil binding = binders of human tau filaments | AID 596 | 71,000 tested, 2% active | P10636 | Potency, µM (highest dose often 57.1 µM) | recombinant tau filaments, thioflavin S fluorescence, 15 h; filaments grown with octadecylsulfate alongside compound;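 also: actives lower thioflavin S fluorescence by blocking filaments or displacing dye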
#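 Tau 2 uM in ThS buffer dispensed; compound added; 60 uM ODS added (finals 1 uM tau, 30 uM ODS); 15 h 37 C; fluor ex450/em510.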
# ALOX15 inhib = blocks human 15-lipoxygenase activity; purified 15hLO-1, xylenol orange hydroperoxide absorbance; P16050; 74,000 tested, 1.4% active; Potency, µM (series often up to 57.1 µM), usual class: inhibitors; also: nearly all actives have a fitted effect of over 55% in size
#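 40 nM 15hLO-1 + cpd, 15 min RT; start w/ 50 uM AA (final), 6 min RT; stop/detect w/ 200 uM XO + 300 uM Fe(II) in 50 mM H2SO4, 30 min; A573/A405. Buffer 25 mM Hepes pH 7.5, 0.01% Triton X-100. No-enzyme wells as negative control.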
# Hsp90 Hop PPI = changes Hsp90-Hop TPR2A binding signal, up or down | AlphaScreen TPR2A-His6 binding biotin-Hsp90 C-terminal peptide | 71,000 tested, 0.44% active | Potency, µM (doses to about 57 µM); active = well fitted curve in either direction with a large enough effect; inconclusive = small, poorly fitted or top-dose-only effect, or another doubt
# USP2a inhib = USP2a (human) protease inhibition | O75604 | USP2a enzymatic assay, qHTS inhibition | Potency, µM (top dose mostly 38.3 µM), most hits filed as inhibitors | 60,000 tested, 0.1% active; also: nearly all actives have a fitted effect of over 60% in size
# Target sequence (O75604 whole entry, looked up): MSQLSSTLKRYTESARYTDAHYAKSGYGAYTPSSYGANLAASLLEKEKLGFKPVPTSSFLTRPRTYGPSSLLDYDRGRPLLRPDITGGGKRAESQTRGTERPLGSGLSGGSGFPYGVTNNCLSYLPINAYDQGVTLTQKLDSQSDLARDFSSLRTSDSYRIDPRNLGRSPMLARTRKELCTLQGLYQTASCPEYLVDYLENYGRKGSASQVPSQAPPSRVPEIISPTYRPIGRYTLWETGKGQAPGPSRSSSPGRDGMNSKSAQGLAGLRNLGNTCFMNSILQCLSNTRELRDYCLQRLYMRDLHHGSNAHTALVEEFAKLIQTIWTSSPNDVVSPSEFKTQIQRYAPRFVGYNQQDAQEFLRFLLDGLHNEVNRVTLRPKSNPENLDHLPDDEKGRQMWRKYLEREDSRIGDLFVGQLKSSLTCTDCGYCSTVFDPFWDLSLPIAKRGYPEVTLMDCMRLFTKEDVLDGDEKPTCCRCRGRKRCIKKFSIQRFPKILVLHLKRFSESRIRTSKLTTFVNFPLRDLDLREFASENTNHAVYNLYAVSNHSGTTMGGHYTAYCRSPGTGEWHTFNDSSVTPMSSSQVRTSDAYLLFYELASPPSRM
#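 Coupled readout: USP2-cleaved Ub-PLA2 (20nM final) turns over NBD C6-HPC (20uM final), Ex 460nm/Em 535nm after 2.5 h, time-zero read flagging artifacts. Enzyme (20nM final, pH 8.0 Tris) given 30 min RT with compound first; NEM defines full inhibition.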
# A number is an active result; i = inactive; ? = inconclusive; nt = not tested or not shown; [ ] = dose if it differs, or a comment. Unless noted, calls follow the shape of the dose curve; as a rule, active = well fitted curve in the direction sought with a large enough effect; inconclusive = small, poorly fitted or top-dose-only effect, or another doubt; inactive = no such curve, though single readings can be large; an effect the other way counts as inactive or inconclusive.
SMILES,Tau fil binding,ALOX15 inhib,Hsp90 Hop PPI,USP2a inhib
C=CC[C@@H]1C=C[C@H](O/N=C(\C)CCN2CCCCc3nc(C)c(C)cc32)[C@H](CO)O1,nt,i[11.4 µM],nt,nt
Cc1nc2cc(NC(=O)Nc3ccc(N4CCOCC4)cc3)ccc2n1C,25µM,i,i,i
NC(=O)c1ccc(N2CCCCC2)c(N2C(=O)CCC2=O)c1,i,i,i,i
CC(=O)Nc1ccc(N2CCN(C(C)=O)CC2)cc1,i,i,i,i
O=S1(=O)[C@H]([C@H]2CC3c4ccccc4C2c2ccccc23)[C@@H](N2CCCCC2)[C@@H]1c1ccccc1,i[11.4 µM],i[11.4 µM],i[11 µM],nt
O=C1c2ccccc2C(=O)C12Cc1ccccc1N1CCN(c3ccccc3)CC12 (configuration not stated),10µM,i,i,i
CCCCSc1nnc(-c2ccccc2N)c(=O)[nH]1,nt,i,nt,nt
NC(=O)c1cc(Br)cc2c3c([nH]c12)CCCC3,i,7.9µM,i,?
CCN(CC)c1nc2ccccc2nc1C(C#N)C(=O)NCCc1ccccc1 (configuration not stated),i,i,i,i
O=C(CNS(=O)(=O)c1cccc2nsnc12)NCc1ccc(Cl)cc1,i,i,i,i
c1ccc2c(c1)nc(-c1ccncc1)n1nnnc21,i,i,i,i
Cn1c(=O)c2c(nc(CN3CCN(c4ccccc4)CC3)n2Cc2ccccc2F)n(C)c1=O,i,i,i,i
Cc1cccc(NC(=O)Cn2nnc(-c3cccs3)n2)c1C,13µM,i,?,i
CC(=O)O[C@](C)(CCC=C(C)C)C1CC=C(C)CC1 (some centres not stated),nt,13µM,nt,i
Nc1nc(-c2ccccc2)cc(N2CCCCC2)n1,25µM,i,i,i
c1ccc2c(c1)-c1cccc3c1c-2cc1ccccc13,i,i,5µM,nt
CC(=O)Nc1c(Cl)n(C(C)=O)c2ccccc12,20µM,i,i,i
CCN1CCN(c2cc(C)c3cc(NC(=O)c4ccncc4)ccc3n2)CC1,16µM,i,i,nt
CN1CCN(c2ncc3ncc(=O)n(CCC#N)c3n2)CC1,i,i,i,i
CCN(CC)c1nc(C#N)cc(-c2ccc(OC)cc2)n1,13µM,i,25µM,i
C=C(C)C(O)/C=C/c1ccc(Br)cc1 (configuration not stated),nt,i[11.4 µM],nt,nt
COc1cccc2c(=O)n(CC(=O)N3CCCc4ccccc43)ccc12,13µM,i,i,nt
CCc1ccc(NS(=O)(=O)c2ccc(Cl)cc2OC)cc1,nt,i,nt,nt
Oc1c(Br)cc(Br)c2cccnc12,nt,i,nt,i
COc1ccc(OC)c([C@H]2Nc3ccccc3NC3=C2C(=O)CC(C)(C)C3)c1Br,i,nt,i,nt
SMILES,Tau fil binding,ALOX15 inhib,Hsp90 Hop PPI,USP2a inhib
CNc1nn(-c2cccc(Cl)c2)nc1N,16µM,i,i,i
CC1CCN(Cc2c(C#N)c3ccccc3n2C)CC1,i,25µM,i,i
CCN(CC)c1nc2ccccc2nc1C(C#N)C(=O)NCCCOC (configuration not stated),7.9µM,i,i,i
COc1cccc(Cn2c(=O)cnc3cnc(N(C)C)nc32)c1,i,i,i,i
CCN(CC)c1nc2cc(OC)ccc2cc1C#N,i,i,25µM,i
CN1CCc2c(sc3c2C(=O)NC(c2ccc4c(c2)OCO4)N3)C1 (configuration not stated),i,?,i,i
CCOC(=O)C1CCN(c2nc3cc(OC)ccc3cc2C#N)CC1,i,i,25µM,i
CCOC(=O)N1CCN(c2nc3ccccc3nc2C(C#N)C(=O)NCCc2ccccc2)CC1 (configuration not stated),4µM,i,i,i
CCOC(=O)CSC1=C(C#N)C(c2ccc(F)cc2)C(C(C)=O)=C(C)N1 (configuration not stated),i,i,i,i
COc1ccc2c(=O)c3c(=O)n(Cc4ccco4)c(-c4ccccc4)nc3oc2c1,2.5µM,i,i,i
COc1ccc(C(c2nnnn2Cc2ccc(F)cc2)N2CCN(c3ccc(OC)cc3)CC2)cc1 (configuration not stated),10µM,i,?,i
COc1ccc(-c2cc(=O)c3c(O)c(OC)c(OC)c(OC)c3o2)cc1OC,nt,i,nt,i
Cc1cc(NC(=O)c2cnn3c(C(F)F)cc(-c4ccccc4)nc23)no1,?,i,i,i
CCOc1nc(OCC)nc(N2CCC(C)CC2)n1,i,i,i,i
COc1cc(C2Nc3cccc4cccc(c34)N2)cc(OC)c1O,4µM,i,i,i
Nc1ccc(N2CCCCC2)cc1N1CCCCC1,7.9µM,?,?,nt
O=C(CSc1ncnc2c1nnn2-c1ccc(F)cc1)N1CCN(c2ccccc2)CC1,nt,i,nt,nt
Cc1nc2cnc(N3CCN(C)CC3)nc2n(-c2ccccc2)c1=O,i,i,i,i
CCOC(=O)c1cnc2c(C#N)c(C)nn2c1C,i,i,i,i
CC(C)[C@H]1C(=O)C(C(N)=O)=C(O)[C@]2(O)C(=O)C3=C(O)c4c(O)ccc(N(C)C)c4C[C@H]3C[C@@H]12,i,i,?,i
CCN[C@@H]1C[C@H](N)[C@H](O[C@H]2OC(CN)=CC[C@H]2N)[C@@H](O)[C@H]1O[C@H]1OC[C@@](C)(O)[C@@H](NC)[C@@H]1O,i,i,i,i
CCOc1cc(NC(=O)c2ccco2)c(OCC)cc1NC(=O)Cc1cccc(OC)c1,10µM,?,?,i
O=C1C[C@@H](O)[C@@H](O)[C@@H]2[C@H]3C(=O)N(c4ccc(F)cc4F)C(=O)[C@@H]3CC[C@H]12,nt,i[11.4 µM],nt,nt
CCOC(=O)C1=C(N2CCCCC2)c2cc3c(n2C1=O)CCCC3,16µM,?,i,i
O=C(Nc1ccc2nccnc2c1)c1cnccn1,i,i,i,i
SMILES,Tau fil binding,ALOX15 inhib,Hsp90 Hop PPI,USP2a inhib
CCSc1ccc2c(c1)N(CCCN1CCN(C)CC1)c1ccccc1S2,4µM,i,i,i
O=C(/C=C/c1ccc(O)cc1)c1ccc(O)cc1O,nt,i[11.4 µM],nt,i
COc1ccc(/C=C/C(=O)c2cccs2)cc1OC,nt,i,nt,nt
Cc1nn(-c2ccccc2)c2c1C(c1ccncc1)C(C#N)=C(N)O2 (configuration not stated),nt,i,nt,nt
CC(=O)N1CCC2(CC1)CN(Cc1ccc(C#N)cc1)C2,i,i,i,i
C=C(C)CSc1nc(N)c(C#N)c(-c2ccc(C)cc2)c1C#N,i,32µM,?,i
COc1ccc(C2C3=C(CC(C)(C)CC3=O)Oc3ncn(CC(C)C)c(=N)c32)cc1 (configuration not stated),4µM,i,i,i
CCOC(=O)c1sc(=S)n(-c2cc(OC)ccc2OC)c1N,i,12.6µM,i,i
CC1(C)CSC(=S)N1S(=O)(=O)c1ccccc1,i,i,i,i
COc1ccc(C(=O)N2CCC3(CCCN(CC(C)C)C3)CC2)cc1,i,i,i,i
CCN1C(=S)SC(=O)C1=C1C=C(C)N(Cc2ccco2)C(C)=C1,i,i,i,i
CN1/C(=N\O)c2cccc3cccc1c23,i,i,i,i
Cc1ccc(C)o1,i,i,i,nt

# Screening data (PubChem BioAssay)
